From PubChem BioAssay (NCI) come the findings set out here.

Each structure is given as a SMILES string. About 83,000 compounds went through this panel and 20% of them were active in at least one assay; those are over-represented in the sample as a whole.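 Compound tested at a single concentration for 48 hours in 96-well plates; a percent growth value below 10 was scored as active.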 Calls of active or inactive are those of the source.

The experiment relates to HL-60(TB) leukemia. Put plainly: NCI-60 one-dose screen, 48 h (100 = growth as untreated, 0 = no growth, -100 = all killed). Particulars: 10 µM unless noted.
Turning to `Cc1cc(N2CCN(CC(=O)Nc3ccc4c(ccn4C)c3)CC2)nc(N2CCCCCC2)n1`, the growth was 74.7% (inactive).

`c1ccc2c(Cc3csc4ccccc34)csc2c1`: the growth was 72% (inactive).

As to `CCC1CN2C(=N1)c1ccccc1-c1cc(Cl)ccc12` (stereo not given), the growth was 2.51% (active).

For `COc1ccc(/C=C/c2cccc[n+]2C)cc1`, the growth was 105% (inactive).

In the case of `O=C(Nc1cccc([N+](=O)[O-])c1)c1cccc(C(=O)Nc2cccc([N+](=O)[O-])c2)c1`, the growth is 81% (inactive).

In the case of `O=C(Cc1ccccc1)Nc1cccc(N=Cc2ccccc2O)c1`, the growth was 100% (inactive).

In the case of `O=[N+]([O-])c1ccccc1Sc1ccccc1[N+](=O)[O-]`, the growth is 111% (inactive).

Take `CCCCC(=O)OC1CCCCC1C` (stereo not given): the growth is 117% (inactive).

Consider `O=C(CCc1nnc(SCc2ccccc2)s1)c1nc2ccccc2[nH]1`, for which the growth is 92.3% (inactive).

Regarding `CCCCCCCCCCCCCCCC(=O)OC[C@@]1(O)C[C@@]23CC[C@@H]4C(C)(C)CCC[C@@]4(C)[C@@H]2CC[C@H]1C3`, the growth is 73.3% (inactive).

Turning to `COc1cccc(C(Cc2ccccc2)Nc2ccccc2)c1OC` (stereo not given), the growth is 96.3% (inactive).

Turning to `Cc1ccc(/C=C2\CN(C(=O)CCN3CCC(=NO)CC3)C/C(=C\c3ccc(C)cc3)C2=O)cc1`, the growth was -11.3% (active).

As for `O=c1oc2ccc(Br)cc2c(=O)n1-c1ccc(I)cc1F`, the growth was -49.1% (active).

For `O=[N+]([O-])c1ccc(SSc2ccc([N+](=O)[O-])cc2Cl)c(Cl)c1`, the growth is 92.5% (inactive).

In the case of `CCCCCC/C=N/Nc1ccc([N+](=O)[O-])cn1`, the growth is 62.5% (inactive).

In the case of `CCCCCn1sc(=O)n(Cc2ccc(CNC(=O)OCc3ccc4c(Cl)cc(Cl)c(O)c4n3)cc2)c1=O`, the growth was 63.5% (inactive).

Regarding `COc1ccc(C2CC(c3ccc(Nc4ccnc5cc(Cl)ccc45)cc3)=NN2C=O)cc1` (stereo not given), the growth was -42.6% (active).

For the compound `COC(=O)c1ccc2c(c1)c1c(C)c3cnccc3c(C)c1n2C`, the growth was -2.92% (active).

In the case of `C=CCC(CCCC)(C(=O)OCC)C(=O)OCC`, the growth was 80.6% (inactive).

Turning to `COc1cc(-c2cc(-c3cc(OC)c(OC)c(OC)c3)nc3nc(N)[nH]c(=O)c23)ccc1Oc1ccnc2cc(Cl)ccc12`, the growth is 11.4% (inactive).

`CC(=O)ON=C1C=CC(=C(C#N)c2ccccc2)C=C1`: the growth was -10.5% (active).

As to `Cc1ccc(Sc2sc(-c3ccccc3)nc2[P+](c2ccccc2)(c2ccccc2)c2ccccc2)cc1`, the growth was -40.5% (active).

For `CCCn1c(=S)sc2c1nc(C)n1c(Nc3ccccc3)nnc21`, the growth was 45.3% (inactive).

On to `NNC(=O)C1CC2c3ccccc3C1c1ccccc12` (stereo not given), for which the growth is 113% (inactive).

In the case of `C=C1C(=O)O[C@H]2[C@H]1CCC(/C=N/c1ncc(Br)cc1N)=C\CC[C@@]1(C)O[C@@H]21`, the growth was -21.4% (active).

Turning to `CC(CN)[C@@H]1CC[C@]2(CO)CC[C@]3(C)[C@H](CC[C@@H]4[C@@]5(C)CCC(N)C(C)(C)[C@@H]5CC[C@]43C)[C@@H]12` (stereo not given in full), the growth is 31.5% (inactive).

For the compound `CCc1cnc2ccccc2c1/C=C/c1ccc(N(C)C)cc1`, the growth was 12.9% (inactive).

As for `C=C1C(=O)O[C@H]2[C@H]1CC/C(COC(=O)c1ccc(C#N)cc1)=C\CC[C@@]1(C)O[C@@H]21`, the growth is -33.6% (active).

On to `CCOC(=O)C(CSC(c1ccccc1)(c1ccccc1)c1ccccc1)NC(=O)C(CSC(c1ccccc1)(c1ccccc1)c1ccccc1)NC(c1ccccc1)(c1ccccc1)c1ccccc1` (stereo not given), for which the growth is 118% (inactive).

Take `N[C@@H](CC/[N+]([O-])=N/O)C(=O)O`: the growth is 110% (inactive).

For `CC(=O)c1ccc(Nc2nc(C(C)=O)c(C)s2)cc1`, the growth was 88% (inactive).

As for `C=C1C(=O)O[C@H]2[C@H]1CC/C(COC(=O)NCc1ccc(Cn3c(=O)sn(CCCI)c3=O)cc1)=C\CC[C@@]1(C)O[C@@H]21`, the growth was -9.41% (active).

Regarding `Clc1cccc(Cl)c1Nc1ccc2nnc(-c3ccncc3)n2n1`, the growth is 88.7% (inactive).

`OCCN1CCOCC1`: the growth was 121% (inactive).

Consider `COc1cc2cc(Oc3ccc(NC(=O)Nc4ccc(Cl)c(C(F)(F)F)c4)cc3)c(C)nc2cc1OC`, for which the growth was -40.6% (active).

For the compound `COc1ccc(/C=C/c2nc(Nc3ccc(S(=O)(=O)Nc4nc(C)cc(C)n4)cc3)c3ccccc3n2)cc1`, the growth is 73.6% (inactive).

`Cc1ccc2c(n1)C(=O)C(Oc1ccc(Br)cc1)=CC2=O`: the growth is 41.1% (inactive).

`CN1CCN(Cc2ccc(NC(=O)c3cncc(C#Cc4cnc(N)c5ccncc45)c3)cc2C(F)(F)F)CC1`: the growth is -9.61% (active).

`COc1ccc(C(Cc2ccccc2)NCCN2CCOCC2)cc1` (stereo not given): the growth was 93.8% (inactive).

`CCN(CCO)CCNc1ccc(C)c2sc3cc(OC)ccc3c(=O)c12`: the growth was 67.5% (inactive).
